In PubChem BioAssay (Tox21) one finds Potency data, which are given here for seven compounds.

Assay [1] concerns the target Gonadotropin-releasing hormone receptor (Homo sapiens) (UniProt P30968). Nature of the assay: Human gonadotropin-releasing hormone receptor (GnRHR) small molecule agonists, calcium flux assay in GnRHR-HEK293 cells (AID 1920063). Note: nearly all actives have a fitted effect of over 35% in size. In a few lines: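 HEK293 cells stably expressing human GnRHR were dye-loaded for 1 h at 37 C. Compound was added in agonist mode and fluorescence (Ex/Em 480/540) recorded kinetically for 3 min. Fifteen concentrations, triplicates.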

The target in assay [2] is KiSS-1 receptor (Homo sapiens) (UniProt Q969F8). In words: Human kisspeptin (KISS1R) small molecule agonists, calcium flux assay in KISS1R-HEK293 cells (AID 1920064; active = well fitted activation curve with a large enough effect in the repeat runs). The method in brief: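 HEK293 cells stably expressing human KISS1R were loaded with calcium dye for 1 h at 37 C, then given compound; fluorescence (Ex/Em 480/540) was read kinetically for 3 min. Fifteen concentrations, triplicate.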
Chain of KiSS-1 receptor (Homo sapiens) (Q969F8 whole entry, looked up): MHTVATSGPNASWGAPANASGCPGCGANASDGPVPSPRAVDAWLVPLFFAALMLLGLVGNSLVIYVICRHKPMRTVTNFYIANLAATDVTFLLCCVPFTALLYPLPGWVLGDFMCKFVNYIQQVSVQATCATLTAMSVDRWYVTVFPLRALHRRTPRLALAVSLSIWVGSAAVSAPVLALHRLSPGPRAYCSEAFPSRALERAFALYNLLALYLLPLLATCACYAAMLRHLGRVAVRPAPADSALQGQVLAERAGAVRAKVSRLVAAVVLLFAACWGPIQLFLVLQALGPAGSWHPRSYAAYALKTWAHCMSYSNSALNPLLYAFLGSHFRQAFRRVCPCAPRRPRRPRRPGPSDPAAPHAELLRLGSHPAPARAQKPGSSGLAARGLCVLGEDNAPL
A general note: A change in cytosolic calcium serves as a functional read-out for many receptors and channels.

Assay [3] can be described thus: G protein-coupled receptor (GPCR) small molecule agonists, calcium flux assay: HEK293 wild type cell line counter screen (AID 1920065). The method in brief:
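Wild-type HEK293 cells plated 18 h, loaded with calcium dye 1 h at 37 C, then compounds added in agonist mode (ATP as positive control). Kinetic fluorescence Ex/Em 480/540 recorded 3 min at 1 sec intervals; 15 concentrations, triplicate.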

The nature of assay [4]: p53 small molecule agonists, cell-based qHTS assay with human liver microsomes (AID 1963577).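 Note: p53 response element beta-lactamase reporter cells with liver microsomes plus NADPH.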 The method in brief: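 p53RE-bla cells; 5 h settle, 37 C/5% CO2; cpd + HLM 0.5 mg/mL + NADPH 0.5 mg/mL (final); 16 h 37 C; LiveBLAzer 2 h RT dark; fluorescence readout.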
(In qHTS, concentration-response curves come from the screen itself.)

The nature of assay [5]: p53 small molecule agonists, cell-based qHTS assay with rat liver microsomes (AID 1963578). The method in brief:
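Rat liver microsome activation: microsomes 0.5 mg/mL, NADPH 0.5 mg/mL final; p53RE-bla cells, 16 h 37 C; LiveBLAzer readout, 2 h RT dark.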

Assay [6] in a line: p53 small molecule agonists, cell-based qHTS assay with human liver microsomes: qHTS cell viability counter screen (AID 1963579). Note: nearly all actives have a fitted effect of over 45% in size. The method in brief:
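Luminescent CellTiter-Glo read-out, 30 min at room temperature, gauged cytotoxicity in p53RE-bla cells exposed 16 h at 37 C to DMSO-dissolved compounds with metabolic activation by human liver microsomes and NADPH, each 0.5 mg/mL final.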

Assay [7] is described as follows: p53 small molecule agonists, cell-based qHTS assay with rat liver microsomes: qHTS cell viability counter screen (AID 1963580). Note: nearly all actives have a fitted effect of over 45% in size. In a few lines: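 p53RE-bla HCT-116 cells (4,000/well) rested 5 h at 37 C, then given Tox21 compounds in DMSO with rat liver microsomes (0.5 mg/mL final) plus NADPH (0.5 mg/mL final) for 16 h at 37 C. Viability read by CellTiter-Glo luminescence after 30 min at room temperature.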

A short description of assay [8]: p53 small molecule agonists, cell-based qHTS assay: qHTS cell viability counter screen (AID 1963581). Note: nearly all actives have a fitted effect of over 45% in size. In a few lines: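 p53RE-bla HCT-116 cells, compounds added 5 h after plating and incubated 16 h at 37 C. Cytotoxicity measured in the same wells as intracellular ATP by CellTiter-Glo luminescence after 30 min at room temperature.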
Assay [9] can be described thus: p53 small molecule agonists, cell-based qHTS assay (AID 1963582; active = well fitted activation curve with a large enough effect in the signal ratio in the repeat runs, not every such curve was filed as active; the % refers to the signal ratio). The method in brief: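 p53RE-bla reporter cells, compounds added in DMSO after 5 h plating, incubated 16 h at 37 C. Beta-lactamase read via 2 h room-temperature LiveBLAzer B/G FRET substrate, fluorescence intensity.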
The target in assay [10] is 5-hydroxytryptamine receptor 2A (Homo sapiens) (UniProt P28223). In words: 5-hydroxytryptamine receptor 2A (HTR2A) small molecule antagonists, cell-based qHTS assay (AID 1963586). Note: nearly all actives have a fitted effect of over 45% in size. In a few lines: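 Antagonist-mode intracellular calcium assay: DOI (4 nM) added after 5 min compound pre-incubation at room temperature to dye-loaded HTR2A-CHO cells. Fluorescence followed for 3 min, sampled every second.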
Chain of 5-hydroxytryptamine receptor 2A (Homo sapiens) (P28223 whole entry, looked up): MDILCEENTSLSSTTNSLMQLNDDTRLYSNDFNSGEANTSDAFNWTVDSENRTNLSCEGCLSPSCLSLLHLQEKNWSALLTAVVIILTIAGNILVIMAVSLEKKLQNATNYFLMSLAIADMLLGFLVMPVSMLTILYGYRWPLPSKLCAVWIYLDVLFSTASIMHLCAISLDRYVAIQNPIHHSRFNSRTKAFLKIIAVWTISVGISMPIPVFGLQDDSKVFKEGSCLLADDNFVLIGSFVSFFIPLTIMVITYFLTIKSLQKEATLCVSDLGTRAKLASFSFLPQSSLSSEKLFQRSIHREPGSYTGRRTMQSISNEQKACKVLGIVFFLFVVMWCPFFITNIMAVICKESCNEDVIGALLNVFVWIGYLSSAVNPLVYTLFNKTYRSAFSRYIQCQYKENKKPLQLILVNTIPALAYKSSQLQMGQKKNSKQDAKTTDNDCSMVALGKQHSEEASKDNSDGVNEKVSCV

The target is the same in assay [11]. Nature of the assay: 5-hydroxytryptamine receptor 2A (HTR2A) small molecule agonists, cell-based qHTS assay (AID 1963587). Note: nearly all actives have a fitted effect of over 30% in size. In a few lines:
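HTR2A-CHO cells, plated 18 h at 37 C/5% CO2, dye-loaded 1 h at 37 C; compounds in DMSO added by pin tool (agonist mode). Intracellular calcium flux read as kinetic fluorescence on FDSS over 2 min at 1 s intervals.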

Assay [12] deals with Muscarinic acetylcholine receptor M1 (Homo sapiens) (UniProt P11229). Nature of the assay: Cholinergic receptor muscarinic 1 (CHRM1) small molecule antagonists, cell-based qHTS assay (AID 1963588). Note: nearly all actives have a fitted effect of over 40% in size. In a few lines:
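CHRM1-CHO calcium-flux assay, antagonist mode. Cells were seeded 18 h, dye-loaded 1 h at 37 C and given compound for 5 min at RT, then acetylcholine was added at 50nM. FDSS fluorescence was read 3 min; 15 concentrations, three runs.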

Assay [13] is described as follows: cAMP Responsive Elements (CRE) small molecule agonists, cell-based qHTS assay (AID 1963590). In a few lines:
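CRE-bla HEK 293T cells, 2,000/well in DMEM with 10% dialyzed FBS and 25 mM HEPES, pre-incubated 18 h at 37 C, then exposed to compound 3 h at 37 C. Beta-lactamase reporter read with LiveBLAzer B/G FRET substrate after 2 h at room temperature.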

Assay [14] in a line: cAMP Responsive Elements (CRE) small molecule antagonists, cell-based qHTS assay (AID 1963591; active = well fitted inhibition curve with a large enough effect in the signal ratio in the repeat runs, not every such curve was filed as active; the % refers to the signal ratio). In a few lines:
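CRE-bla HEK293T cells plated 18 h, then given compound plus NKH477 at 0.25 uM final for 3 h at 37C. Beta-lactamase reporter read with LiveBLAzer B/G FRET substrate after 2 h at room temperature.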

For assay [15], the target named is Beta-2 adrenergic receptor (Homo sapiens) (UniProt P07550). Nature of the assay: Adrenergic beta2 receptor (ADRB2) small molecule antagonists, cell-based qHTS assay (AID 1963592). Note: nearly all actives have a fitted effect of over 50% in size. Note: potency is the fitted concentration of half-maximal effect. In a few lines: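 Cells (CHO, stable ADRB2 overexpression) incubated 18-20hr at 37C; compounds added from DMSO; agonist mix (1nM isoproterenol, 100uM IBMX, 25uM Ro-20-1724) added; 0.5hr RT; d2-cAMP and anti-cAMP-cryptate added; 1hr RT; 665/615 nm read.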
Chain of Beta-2 adrenergic receptor (Homo sapiens) (P07550 whole entry, looked up): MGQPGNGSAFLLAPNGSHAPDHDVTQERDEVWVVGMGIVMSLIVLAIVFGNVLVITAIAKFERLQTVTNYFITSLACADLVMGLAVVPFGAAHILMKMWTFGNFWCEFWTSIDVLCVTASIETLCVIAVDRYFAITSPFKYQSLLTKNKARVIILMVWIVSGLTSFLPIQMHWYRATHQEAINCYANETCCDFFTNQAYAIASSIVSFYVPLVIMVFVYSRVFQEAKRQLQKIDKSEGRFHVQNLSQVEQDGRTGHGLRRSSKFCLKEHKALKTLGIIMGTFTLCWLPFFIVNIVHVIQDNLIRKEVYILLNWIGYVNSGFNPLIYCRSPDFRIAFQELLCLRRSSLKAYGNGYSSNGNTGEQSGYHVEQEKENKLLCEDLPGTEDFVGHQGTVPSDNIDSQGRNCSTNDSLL

Assay [16] has the same target. In words: Adrenergic beta2 receptor (ADRB2) small molecule agonists, cell-based qHTS assay (AID 1963593).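 Note: CHO cells stably overexpressing human ADRB2.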 The method in brief: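 CHO cells stably over-expressing ADRB2 were plated overnight at 37C, then dosed with compounds plus a stimulation mix containing 100uM IBMX and 25uM Ro-20-1724 for 0.5hr at room temperature. cAMP was measured by HTRF competition, 1hr.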

In assay [17] the target is D(2) dopamine receptor (Homo sapiens) (UniProt P14416). Nature of the assay: Dopamine D2 receptor (DRD2) small molecule agonists, cell-based qHTS assay (AID 1963594). Note: nearly all actives have a fitted effect of over 35% in size. The method in brief:
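HEK293 cells stably expressing DRD2 were cultured 24 h at 37 C, then given Ro20-1724 (0.1 mM final) and compounds for 10 min at room temperature. NKH477 (200nM) was then added for 30 min. cAMP was read by HTRF.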

Assay [18] concerns the target Muscarinic acetylcholine receptor M1 (Homo sapiens) (UniProt P11229). Nature of the assay: Cholinergic receptor muscarinic 1 (CHRM1) small molecule agonists, cell-based qHTS assay (AID 1963589). Note: nearly all actives have a fitted effect of over 35% in size. In a few lines:
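CHO cells stably expressing human CHRM1 were loaded with calcium dye for 1 h at 37 C, then compound was added in agonist mode. Intracellular calcium fluorescence was followed kinetically at 1 s intervals. Fifteen concentrations were tested in three independent runs.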

Assay [19] has as its target D(2) dopamine receptor (Homo sapiens) (UniProt P14416). Nature of the assay: Dopamine D2 receptor (DRD2) small molecule antagonists, cell-based qHTS assay (AID 1963595; active = well fitted inhibition curve with a large enough effect in the signal ratio in the repeat runs, with a control signal flat; the % refers to the signal ratio). The method in brief:
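Antagonist mode in DRD2-HEK293 cells: after compound addition with 0.1 mM Ro20-1724, cells received quinpirole (12 nM) and NKH477 (200 nM) for 30 min at room temperature; HTRF cAMP read after 1 h detection.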

Inconclusive results are not listed. Some structures have more than one record in an assay (separate samples or runs), and their calls can disagree. Activity calls are given as the source filed them. Unless noted, calls come from the whole dose curve.

Chain of Muscarinic acetylcholine receptor M1 (Homo sapiens) (P11229 whole entry, looked up): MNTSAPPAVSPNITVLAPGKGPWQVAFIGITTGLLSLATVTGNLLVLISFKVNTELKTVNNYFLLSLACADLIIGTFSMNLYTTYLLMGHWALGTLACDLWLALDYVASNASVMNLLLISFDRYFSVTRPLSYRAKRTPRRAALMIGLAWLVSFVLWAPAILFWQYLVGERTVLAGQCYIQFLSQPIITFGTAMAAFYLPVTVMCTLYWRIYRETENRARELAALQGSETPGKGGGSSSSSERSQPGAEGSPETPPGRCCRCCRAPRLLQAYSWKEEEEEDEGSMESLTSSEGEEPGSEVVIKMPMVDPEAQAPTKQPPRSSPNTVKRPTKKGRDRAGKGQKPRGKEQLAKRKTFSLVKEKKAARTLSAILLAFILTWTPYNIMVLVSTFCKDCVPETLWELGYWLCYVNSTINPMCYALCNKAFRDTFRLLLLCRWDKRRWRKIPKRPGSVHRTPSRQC
Chain of D(2) dopamine receptor (Homo sapiens) (P14416 whole entry, looked up): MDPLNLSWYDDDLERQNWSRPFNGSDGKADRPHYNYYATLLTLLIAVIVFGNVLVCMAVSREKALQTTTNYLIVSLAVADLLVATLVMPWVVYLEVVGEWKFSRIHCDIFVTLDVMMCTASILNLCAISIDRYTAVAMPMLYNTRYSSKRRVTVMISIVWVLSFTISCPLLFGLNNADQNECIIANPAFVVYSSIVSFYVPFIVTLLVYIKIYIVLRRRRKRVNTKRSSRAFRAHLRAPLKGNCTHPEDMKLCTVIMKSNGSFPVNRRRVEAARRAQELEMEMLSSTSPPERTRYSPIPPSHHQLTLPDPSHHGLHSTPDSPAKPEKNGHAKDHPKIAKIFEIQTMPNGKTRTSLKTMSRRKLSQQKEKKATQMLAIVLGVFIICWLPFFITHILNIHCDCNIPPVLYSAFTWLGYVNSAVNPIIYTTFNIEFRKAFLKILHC
Chain of Gonadotropin-releasing hormone receptor (Homo sapiens) (P30968 whole entry, looked up): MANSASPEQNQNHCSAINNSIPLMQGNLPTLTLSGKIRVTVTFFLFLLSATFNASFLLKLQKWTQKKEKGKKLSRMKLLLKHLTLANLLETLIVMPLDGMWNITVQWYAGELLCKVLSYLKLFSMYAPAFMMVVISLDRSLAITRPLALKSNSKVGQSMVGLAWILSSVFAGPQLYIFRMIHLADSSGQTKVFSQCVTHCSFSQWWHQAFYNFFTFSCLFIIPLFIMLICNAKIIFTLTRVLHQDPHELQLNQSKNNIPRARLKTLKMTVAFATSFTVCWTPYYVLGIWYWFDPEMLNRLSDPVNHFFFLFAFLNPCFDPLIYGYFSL

With `CC(C)CCO`, the Potency result in [1], in assay [2], in [3], in assay [4], in [5] and in assay [6] was “inactive” throughout. Moreover, the Potency result in assay [7], in assay [8], in [9], in assay [10], in [11] and in [12] was “inactive” in each case. For the same compound, the Potency result in assay [13], in assay [14], in [15], in assay [16] and in assay [17] was “inactive” throughout.

On to `COc1cc(C(=S)N2CCOCC2)cc(OC)c1OC`, for which the Potency entry in [1], in assay [2], in assay [3], in [4], in assay [5] and in [6] was “inactive” each time. Also, the Potency result in assay [7], in assay [8], in assay [9], in assay [10], in [11] and in assay [12] was “inactive” throughout. Further, the Potency entry in [18], in assay [13], in assay [14], in [17] and in [19] was “inactive” throughout.

For `CCCCOCCOCCOCCO`, the Potency entry in [1], in assay [2], in assay [3], in assay [4], in [5] and in [6] was “inactive” in each case. Besides, the Potency result in assay [7], in assay [8], in assay [9], in [10], in assay [11] and in assay [12] was “inactive” each time. The Potency entry in [18], in assay [13], in assay [14], in [16], in assay [17] and in assay [19] was “inactive” throughout. Also, the Potency in assay [15] is 30.3 µM (active) and inactive.

Regarding `CCCCN=C(N)N=C(N)N`, the Potency entry in [1], in assay [2], in [3], in assay [4], in assay [5] and in assay [6] was “inactive” throughout. Further, the Potency entry in assay [7], in assay [8], in assay [9], in assay [10], in [11] and in assay [12] was “inactive” in each case. Also, the Potency entry in [18], in [13], in assay [14], in [15], in assay [17] and in [19] was “inactive” in each case.

As for `NCCN1CCNC1=O`, the Potency result in assay [1], in assay [2], in assay [3], in [4], in assay [5] and in assay [6] was “inactive” each time. The Potency result in [7], in assay [8], in assay [9], in assay [10], in [12] and in [18] was “inactive” throughout. Besides, the Potency entry in assay [13], in assay [14], in [15], in assay [17] and in assay [19] was “inactive” each time.

Regarding `O=C(/N=N/C(=O)OCc1ccccc1)OCc1ccccc1`, the Potency entry in assay [1], in [2], in assay [3], in [4], in [5] and in [6] was “inactive” in each case. Also, the Potency entry in [7], in [8], in assay [9], in assay [10], in assay [11] and in assay [12] was “inactive” in each case. Moreover, the Potency entry in assay [18], in assay [13], in [15], in [16], in [17] and in assay [19] was “inactive” each time.

As for `COc1cccc(OC)c1C(=O)N[C@@H]1C(=O)N2[C@@H]1SC(C)(C)[C@@H]2C(=O)O`, the Potency entry in assay [1], in assay [2], in assay [3], in assay [4], in [5] and in [6] was “inactive” throughout. For the same compound, the Potency result in assay [7], in assay [8], in assay [9], in assay [10], in assay [11] and in [12] was “inactive” each time. Also, the Potency entry in [18], in assay [13], in [14], in assay [15], in assay [16] and in [19] was “inactive” each time.
